Compounds with a hit are over-represented: about 15% of the library has one in this group of screens.
HCV inh: blocks hepatitis C virus. 340,000 compounds, 3.4% hits. Huh7.5.1 HCVcc-Cre infection, luciferase reporter, 44 h. AID 651820. Potency, µM (titrated, usually from 41.8 µM), actives largely listed as inhibitors
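Whole-lifecycle infectious HCVcc-Cre system; cells 1,000/well, compound then virus (~0.5 moi) added 4 h after plating, 44 h culture. Luciferase read 15 sec following 15 min substrate incubation, room temp.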
Sm TGR inh: blocks Schistosoma mansoni thioredoxin glutathione reductase | purified TGR, DTNB reduction, TNB absorbance 405 nm | Potency, µM (titrated, usually from 114 µM), most hits filed as inhibitors | 360,000 compounds, 3% hits; further: nearly all actives have a fitted effect of over 60% in size
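TGR 20 nM + NADPH 100 uM (dispensed conc.), cpd preinc 15 min RT; start with NADPH (500 uM addition) then DTNB (15 mM addition). Kinetic TNB absorbance, 405 nm filter. Four-parameter Hill fit across titration.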
Pf growth 48h: P. falciparum growth inhibition at 48 hours (one generation) | 310,000 compounds, 5.9% hits | AID 504832 | P. falciparum luciferase growth in erythrocytes, 48 h | Potency, µM (series often up to 28.7 µM), most hits filed as inhibitors
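Compounds are pin-transferred into medium, infected erythrocytes (2% hematocrit, 0.1% parasitemia final) are added, and plates sit one parasite generation at 37 C in 5% CO2. Detection reagent is then added and luminescence measured.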
HCMV inh: inhibitors of human cytomegalovirus; HFF cells, HCMV-luciferase reporter, 72 h; hits give low values; AID 1259415; activity change, negative = inhibition, % at 57.5 µM; 410,000 compounds, 4.5% hits; in the data active means activity change below about -60%; inconclusive means no clear call, values can overlap the other calls; inactive means above about -39%
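Luciferase read-out from HCMV-luciferase-infected HFFs (MOI 1 PFU/cell) 72 h post infection at 37C; compounds added after 16 h cell attachment; activity normalized between buffer-only basal and Salinomycin (10uM) inhibitor controls.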
SARS PLP yeast: inhibitors of SARS-CoV papain-like protease in yeast; Potency, µM (doses to about 32.9 µM), actives largely listed as activators; 330,000 compounds, 0.19% hits; AID 485353; S. cerevisiae expressing SARS-CoV PLpro, growth rescue; calls by dose curve; further: nearly all actives have a fitted effect of over 55% in size
Pf growth 96h: P. falciparum growth inhibition at 96 hour, primary screen for plastid delayed-death inhibitors. P. falciparum luciferase reporter growth, 96 h. Potency, µM (highest dose often 28.7 µM), usual class: inhibitors. 320,000 compounds, 6.9% hits. AID 504834
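Parasite growth measured via integrated firefly luciferase reporter in P. falciparum. Infected erythrocytes at 2% hematocrit, 0.05% parasitemia final were treated 96 hours at 37 C under 5% CO2, and luminescence was read.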
Numbers stand for hits; – = inactive; ? = inconclusive; · = not tested or not shown; [ ] = remark or other dose. Unless noted, the call rests on the fitted dose curve; in most records, active means well fitted curve in the direction sought with a large enough effect; inconclusive means small, poorly fitted or top-dose-only effect, or another doubt; inactive means no such curve, though single readings can be large; an effect the other way counts as inactive or inconclusive.

SMILES	HCV inh	Sm TGR inh	Pf growth 48h	HCMV inh	SARS PLP yeast	Pf growth 96h
O=S(c1ccc2ccccc2c1)c1cnns1 (stereo not given)	?	–	?	-67.7	–	?
CC(C)CNC(=O)C(=O)Nc1ccc2c(c1)N(S(=O)(=O)c1cccs1)CCC2	?	–	?	–	–	10.4µM
CCC1CCCCN1CCCNC(=O)Cn1c(=O)c2cccn2c2cccnc21 (stereo not given)	–	–	–	–	?	–
Cc1ccc(CNC(=O)c2nnc(CS(=O)(=O)c3ccccc3)o2)cc1	–	–	?	–	–	?
Cc1cccc(CSc2nnnn2-c2ccccc2)c1	–	–	·	–	–	·
O=C(NC(=S)Nc1ccc(S(=O)(=O)Nc2nccs2)cc1)c1ccccc1F	–	–	–	–	–	–
NNC(=O)C1CC1c1ccccc1 (stereo not given)	–	–	–	–	–	9.28µM
O=c1[nH]c2ccccc2n1C1CCN(C(c2cccs2)c2nnnn2Cc2ccccc2)CC1 (stereo not given)	·	·	·	-95.9	·	·
CN1C2=C(C#N)C(c3ccccc3)(C(F)(F)F)NC(=O)N2c2ccccc21 (stereo not given)	–	–	·	–	–	7.38µM
CCn1c(=O)c(C(=O)CN2CCN(S(=O)(=O)c3ccccc3)CC2)c(N)n(Cc2ccccc2)c1=O	–	–	–	–	–	?
CCc1nc(C)ccc1OC(=O)C12CC3CC(CC(C3)C1)C2	–	–	–	–	–	0.586µM
Cc1ccc(NC(=O)CCc2c(C)nc3ncnn3c2C)cc1Cl	·	–	·	–	·	·
CCOC(=O)C1CCCN(C(=O)c2cc(S(=O)(=O)N3CCCCC3)c[nH]2)C1 (stereo not given)	–	–	–	–	–	–
CCOC(=O)C1=C(C)N=c2s/c(=C/c3ccc(OCC(=O)O)cc3)c(=O)n2C1c1ccc(OC)cc1OC (stereo not given)	–	–	0.47µM	–	–	1.2µM
CCOC(=O)C1CCCN(Cc2c(F)cccc2Cl)C1 (stereo not given)	–	–	–	-75	–	·
CCOc1ccc(NC(=O)CC2C(=O)N(c3ccccc3)C(=O)N2C2CCCCC2)cc1 (stereo not given)	·	–	·	–	·	·
COc1ccccc1C(=O)Nc1ccc(S(=O)(=O)Nc2nccs2)cc1	–	–	–	?	–	–
O=C(CSCc1ccccc1)N/N=C/c1cc2c(cc1Br)OCO2	?	–	–	-72.9	–	–
O=c1c2ccccc2cnn1-c1ccc2ccccc2c1	–	–	–	–	–	·
N#CCc1ccc(OC(=O)c2ccncc2)cc1	–	·	·	–	·	·
COc1ccccc1N1CCN(Cc2cc(=O)n3ccsc3n2)CC1	–	–	–	–	–	–
CN1CCN(S(=O)(=O)c2cc([N+](=O)[O-])ccc2Cl)CC1	–	–	–	–	–	–
Cn1c(=O)c2[nH]c(N=NNc3ccccc3F)nc2n(C)c1=O	–	40µM	–	–	–	–
Cc1cc(NC(=O)CSc2ncc(C(=O)O)n2-c2ccc(F)cc2)no1	–	·	·	–	–	·
C#CC[N+]1(CC#Cc2ccc(C#CC[N+]3(CC#C)CCOCC3)cc2)CCOCC1	–	–	–	·	–	?
SMILES	HCV inh	Sm TGR inh	Pf growth 48h	HCMV inh	SARS PLP yeast	Pf growth 96h
O=C(CCN1CCCC1=O)NC1CCCc2c1cnn2-c1ccccc1F (stereo not given)	–	–	–	?	–	?
CCOC(=O)CNC(=O)N1CCC(CCOc2ccccc2)(C(=O)OCC)CC1	–	–	–	–	–	8.3µM
CCn1c(=O)c(C(=O)CN2CCCc3ccccc32)c(N)n(Cc2ccccc2)c1=O	?	–	9.28µM	-88.5	–	11.7µM
O=C(NCC1(c2ccccc2)CCCC1)C1(c2ccccc2)CCCC1	?	–	?	–	–	2.62µM
O=C(COc1ccc([N+](=O)[O-])cc1)N1CCN(c2nnc(-c3ccccc3)c3ccccc23)CC1	12.6µM	–	–	–	–	–
COc1ccc(N2C(=O)/C(=C/c3cc(C)n(-c4ccc(C)cn4)c3C)C(=O)NC2=S)c(OC)c1	–	?	–[1.15 µM]	–	–	–
Cc1ccc(-n2c(C)cc(C(=O)COc3c(CO)cc(F)cc3CO)c2C)cc1C	?	–	?	-92	–	9.3µM
COc1ccc(/C=N/n2cc(-c3ccccc3)nc2N)cc1	–	–	?	·	–	10µM
Cc1cccc(C)c1-n1nnnc1C(C1CC1)N1CCC(n2c(=O)[nH]c3ccccc32)CC1 (stereo not given)	·	·	·	–	·	·
CCN(c1ccc2c(c1)OCO2)S(=O)(=O)c1cc2c(cc1Br)CCN2C(=O)C1CC1	?	·	·	–	·	·
CCC(=O)N1CCc2cc(S(=O)(=O)NCCC(=O)NCc3ccccc3Cl)ccc21	–	–	–	–	–	8.3µM
Cn1cnc(S(=O)(=O)N2CCC(C(=O)NCc3ccccc3)CC2)c1	·	–	·	–	·	·
OC(COCc1ccccc1)COCc1ccccc1	–	·	·	–	·	·
c1ccc(-c2nc(CSc3nnnn3-c3ccccc3)cs2)cc1	–	–	–	–	–	–
Cn1c(-c2cccc(C(F)(F)F)c2)cc2cnc(Nc3ccc(F)cc3)cc21	·	·	·	–	·	·
CC(C)C[C@@H](CO)N1CCN(Cc2ccc([N+](=O)[O-])cc2)CCC1=O	–	–	–	–	–	–
COc1ccc(-c2nc3scc(CCNS(=O)(=O)c4c(C)cc(C)cc4C)n3n2)cc1OC	·	–	·	–	·	·
Cn1c(CSCc2ccccc2Cl)nnc1SCC(=O)Nc1nccs1	–	–	?	–	–	12µM
N#Cc1ccc(N[C@@H]2CCN3C(=O)c4ccccc4[C@@H]3C[C@H]2O)cc1	–	·	·	–	–	·
CC1CCN(N=Nc2nc3c([nH]2)c(=O)n(C)c(=O)n3C)CC1	–	·	·	–	·	·
CC(C)OCCCN1CN(S(=O)(=O)c2cccc(Cl)c2)c2nc3ccccc3nc21	–	–	?	–	–	9.3µM
CCc1ccc(NC(=O)CCn2nc(-c3ccccc3OC)c3c(C)cc(C)nc32)cc1	·	–	·	–	·	·
Cc1cccc(-c2cc(C(=O)N3CCCc4ccccc43)c3ccccc3n2)c1	–	–	8.28µM	–	–	?
O=[N+]([O-])c1cc([As](=O)(O)O)ccc1O	–	31.6µM	2.62µM	–	–	1.65µM
O=C(CCc1ccccc1)N/N=C\c1cc2c(cc1Br)OCO2	–	–	–	–	–	?
N#CC1=C(N)C(C#N)(C#N)C(c2ccc[nH]2)C2CCCC=C12 (stereo not given)	–	15.8µM	?	–	–	?
COc1cc2c(cc1OC)CN(C(=O)CSc1nc3[nH]ncc3c(=O)n1-c1ccccc1)CC2	11.2µM	–	?	·	–	–
CCOC(=O)c1sc(NC(=O)C2CC2)cc1C	–	–	?	–	–	?
